# PubChem BioAssay (NCATS)
# Results filed as inconclusive are left out. Active and inactive are the calls of the source. Calls follow the shape of the dose curve; as a rule, active = well fitted curve in the direction sought with a large enough effect; inconclusive = small, poorly fitted or top-dose-only effect, or another doubt; inactive = no such curve, though single readings can be large; an effect the other way counts as inactive or inconclusive.
# Key:
# [1] = qHTS of pediatric cancer cell lines to identify multiple opportunities for drug repurposing: Confirmatory screen for SK-N-MC cells (AID 1347111);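 also: cells exposed to compound for 48 h before the readout; nearly all actives have a fitted effect of over 70% in size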
# In short: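 Metabolically active cells were quantified by ATP-dependent luminescence (CellTiter-Glo, 15 min at room temperature) following 48 h treatment. Cells had been plated at 500-1,000 per well and settled for 5 h beforehand.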
# [2] = qHTS of pediatric cancer cell lines to identify multiple opportunities for drug repurposing: Confirmatory screen for BT-12 cells (AID 1347112); also: nearly all actives have a fitted effect of over 55% in size
# In short: (§1)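 Cells (500-1,000/well) in growth media were settled 5 h at 37 degrees C, then given compounds for 48 h. Viability was read as CellTiter-Glo luminescence. Primary runs used MIPE at 11 points (0.78 nM-46 µM) and NPC at 8 points (0.59 nM-46 µM); follow-ups used 11 points.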
# [3] = qHTS of pediatric cancer cell lines to identify multiple opportunities for drug repurposing: Confirmatory screen for LAN-5 cells (AID 1347113); also: nearly all actives have a fitted effect of over 65% in size
# In short: as §1
# [4] = qHTS of pediatric cancer cell lines to identify multiple opportunities for drug repurposing: Confirmatory screen for DAOY cells (AID 1347114); also: nearly all actives have a fitted effect of over 65% in size
# In short: (§2)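 Viability measured as metabolically active cells via CellTiter-Glo luminescence following 48 hours of compound exposure, 11-point dilutions in confirmatory testing. 500-1,000 cells/well plated 5 hours before dosing; controls were DMSO and 2.3 µM bortezomib.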
# [5] = qHTS of pediatric cancer cell lines to identify multiple opportunities for drug repurposing: Confirmatory screen for NB-EBc1 cells (AID 1347115);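 also: cells exposed to compound for 48 h before the viability read; nearly all actives have a fitted effect of over 45% in size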
# In short: as §1
# [6] = qHTS of pediatric cancer cell lines to identify multiple opportunities for drug repurposing: Confirmatory screen for SJ-GBM2 cells (AID 1347116); also: nearly all actives have a fitted effect of over 60% in size
# In short: as §2
# [7] = qHTS of pediatric cancer cell lines to identify multiple opportunities for drug repurposing: Confirmatory screen for BT-37 cells (AID 1347117); conditions: BT-37 pediatric cancer cells, viability; activity change, negative = cytotoxic: at 45.9 µM (top of the series); also: nearly all actives have a fitted effect of over 55% in size
# In short: as §1
# [8] = qHTS of pediatric cancer cell lines to identify multiple opportunities for drug repurposing: Confirmatory screen for TC32 cells (AID 1347118);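 also: cells exposed to compound for 48 h before the read; nearly all actives have a fitted effect of over 65% in size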
# In short: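 Measured quantity: luminescence from CellTiter-Glo, reflecting metabolically active TC32 cells following 48 h of compound. Curves came straight from multi-point titrations, with 8 or 11 points in primary and 11 in confirmatory screening.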
# [9] = qHTS of pediatric cancer cell lines to identify multiple opportunities for drug repurposing: Confirmatory screen for MG 63 (6-TG R) cells (AID 1347119); also: nearly all actives have a fitted effect of over 55% in size
# In short: as §1
# [10] = qHTS of pediatric cancer cell lines to identify multiple opportunities for drug repurposing: Confirmatory screen for control Hh wild type fibroblast cells (AID 1347121); also: nearly all actives have a fitted effect of over 70% in size
# In short: as §1
# Potency is read from the fitted curve at half-maximal effect.
SMILES,Potency [1],Potency [2],Potency [3],Potency [4],Potency [5],Potency [6],Potency [7],Potency [8],Potency [9],Potency [10]
O=S(=O)(O)CCSSCCS(=O)(=O)O,inactive,inactive,inactive,inactive,inactive,inactive,inactive,inactive,inactive,inactive
COc1cc2c(cc1OC)[C@@H]1C(=O)c3ccc4c(c3O[C@@H]1CO2)C=CC(C)(C)O4,2330 nM (active),1310 nM (active),3690 nM (active),185 nM (active),827 nM (active),,2080 nM (active),,104 nM (active),293 nM (active)
O=C(C=CC#Cc1cccc(NS(=O)(=O)c2ccccc2)c1)NO,414 nM (active),18500 nM (active),2610 nM (active),7370 nM (active),5850 nM (active),4650 nM (active),2610 nM (active),737 nM (active),2610 nM (active),
CC(C)(N)c1ccc(-c2nc3ccccc3nc2-c2ccccc2)cc1,465 nM (active),928 nM (active),465 nM (active),inactive,inactive,,18500 nM (active),1470 nM (active),,
CC1(C)O[C@@H]2C[C@H]3[C@@H]4CCC5=CC(=O)C=C[C@]5(C)[C@@H]4[C@@H](O)C[C@]3(C)[C@]2(C(=O)CO)O1,inactive,inactive,inactive,inactive,inactive,inactive,inactive,inactive,inactive,inactive
CC(C=CC1=C(C)CCCC1(C)C)=CC=CC(C)=CC(=O)Nc1ccc(O)cc1,2400 nM (active),24000 nM (active),6030 nM (active),33900 nM (active),13500 nM (active),2400 nM (active),38000 nM (active),2140 nM (active),42700 nM (active),
COc1ccc(C(C)=O)c(O)c1,inactive,inactive,inactive,inactive,inactive,,inactive,,inactive,inactive
COC(=O)[C@@H]1[C@H]2C[C@@H]3c4[nH]c5ccccc5c4CCN3C[C@@H]2CC[C@@H]1O,inactive,inactive,inactive,inactive,inactive,inactive,inactive,inactive,inactive,
Cc1ccc([N+](=O)[O-])cc1S(=O)(=O)N(C)N=Cc1cnc2ccc(Br)cn12,1040 nM (active),827 nM (active),522 nM (active),329 nM (active),293 nM (active),465 nM (active),329 nM (active),293 nM (active),,
CC(C)N1[N]C(=C2C=c3cc(O)ccc3=N2)c2c(N)ncnc21,2330 nM (active),13100 nM (active),2930 nM (active),5220 nM (active),4140 nM (active),4140 nM (active),1310 nM (active),1170 nM (active),414 nM (active),
Nc1ncn([C@@H]2O[C@H](CO)[C@@H](O)[C@@H]2O)c(=O)n1,16500 nM (active),18500 nM (active),16500 nM (active),,13100 nM (active),16500 nM (active),16500 nM (active),4650 nM (active),,
CCC(C(=O)O)C1CCC(C)C(C(C)C(O)C(C)C(=O)C(CC)C2OC3(C=CC(O)[C@@]4(CC[C@](C)(C5CC[C@@](O)(CC)C(C)O5)O4)O3)C(C)CC2C)O1 (some centres undefined),inactive,3690 nM (active),1170 nM (active),3290 nM (active),,,inactive,inactive,inactive,
CO[C@@H]1[C@@H](O)[C@H](O)[C@@H](n2c3c(Cl)cccc3c3c4c(c5c6cccc(Cl)c6[nH]c5c32)C(=O)NC4=O)O[C@@H]1CO,928 nM (active),4650 nM (active),1650 nM (active),,1470 nM (active),5220 nM (active),827 nM (active),737 nM (active),1310 nM (active),inactive
Oc1cc(-c2nc(-c3ccccc3)[nH]c2-c2ccncc2)ccc1Cl,3690 nM (active),2330 nM (active),6570 nM (active),,,7370 nM (active),2610 nM (active),7370 nM (active),inactive,
CC(C)NC[C@@H](C(=O)N1CCN(c2ncnc3c2[C@H](C)C[C@H]3O)CC1)c1ccc(Cl)cc1,2930 nM (active),inactive,2930 nM (active),inactive,,inactive,,4140 nM (active),11700 nM (active),inactive
N#CNC(=NCCCCCCOc1ccc(Cl)cc1)Nc1ccncc1,14.7 nM (active),,11.7 nM (active),165 nM (active),41.4 nM (active),41.4 nM (active),18.5 nM (active),4.1 nM (active),,
Oc1ccc(-c2ccc(-c3cc(Nc4cccc(CNC5CC5)c4)n[nH]3)cc2)c(O)c1,827 nM (active),8270 nM (active),2330 nM (active),6570 nM (active),,14700 nM (active),6570 nM (active),2330 nM (active),inactive,inactive

SMILES,Potency [1],Potency [2],Potency [3],Potency [4],Potency [5],Potency [6],Potency [7],Potency [8],Potency [9],Potency [10]
Cn1cc(-c2cnn3c(N)c(Br)c([C@H]4CCCNC4)nc23)cn1,827 nM (active),inactive,5850 nM (active),,,,3690 nM (active),5850 nM (active),,inactive
COc1cc(C[C@@H](CO)[C@H](CO)Cc2ccc(O)c(OC)c2)ccc1O,8270 nM (active),inactive,,,inactive,,inactive,9270 nM (active),inactive,inactive
N#Cc1c(NC(=O)c2cccc3ccccc23)sc2c1CCCC2,369 nM (active),2330 nM (active),,,,,827 nM (active),233 nM (active),329 nM (active),inactive
CC(=O)O[C@H]1C[C@@H]2CC[C@H]3[C@H]4C[C@H]([N+]5(C)CCCCC5)[C@@H](OC(C)=O)[C@@]4(C)CC[C@@H]3[C@@]2(C)C[C@H]1N1CCCCC1,3290 nM (active),7370 nM (active),4140 nM (active),,,14700 nM (active),3290 nM (active),2330 nM (active),inactive,
O=C(O)c1ccc(Nc2ncc3c(n2)-c2ccc(Cl)cc2C(c2c(F)cccc2F)=NC3)cc1,4140 nM (active),inactive,inactive,,,,,1470 nM (active),,inactive
CCOC(=O)C1=C(C)NC(=S)NC1c1cccc(O)c1 (centres undefined),5220 nM (active),inactive,inactive,,inactive,,,3690 nM (active),inactive,inactive
FC(F)c1nc2ccccc2n1-c1nc(N2CCOCC2)nc(N2CCOCC2)n1,737 nM (active),1040 nM (active),1470 nM (active),,,inactive,1470 nM (active),928 nM (active),928 nM (active),
CCCCC(=O)O[C@]1(C(=O)CO)[C@@H](C)C[C@H]2[C@@H]3CCC4=CC(=O)C=C[C@]4(C)[C@@]3(F)[C@@H](O)C[C@@]21C,18500 nM (active),inactive,inactive,inactive,,inactive,inactive,,inactive,inactive
COc1cc([C@@H]2c3cc4c(cc3[C@@H](O[C@@H]3O[C@@H]5CO[C@@H](c6cccs6)O[C@@H]5[C@H](O)[C@@H]3O)[C@H]3COC(=O)[C@H]23)OCO4)cc(OC)c1O,104 nM (active),3690 nM (active),,5220 nM (active),,,261 nM (active),131 nM (active),,inactive
COC(=O)C1C2CC3c4[nH]c5cc(OC)ccc5c4CCN3CC2CC(OC(=O)c2cc(OC)c(OC)c(OC)c2)C1OC (centres undefined),369 nM (active),2610 nM (active),14700 nM (active),,,,1470 nM (active),,,inactive
N#Cc1c(C2CCNCC2)cc(-c2c(O)cccc2OCC2CC2)nc1N,inactive,inactive,,16500 nM (active),inactive,,,inactive,,inactive
O=C1NCCc2[nH]c(-c3ccncc3)cc21,7370 nM (active),2330 nM (active),,4140 nM (active),,,2330 nM (active),4140 nM (active),8270 nM (active),inactive
CC(C)C[C@H](NC(=O)CNC(=O)c1cc(Cl)ccc1Cl)B1OC(=O)CC(CC(=O)O)(C(=O)O)O1 (some centres undefined),131 nM (active),414 nM (active),233 nM (active),165 nM (active),,147 nM (active),522 nM (active),465 nM (active),,16500 nM (active)
CC(=O)ON=C1C(c2c(O)[nH]c3cc(Br)ccc23)=Nc2ccccc21,8270 nM (active),18500 nM (active),14700 nM (active),,16500 nM (active),,16500 nM (active),16500 nM (active),18500 nM (active),inactive
COC1=C2C[C@@H](C)C[C@H](OC)[C@@H](O)[C@@H](C)C=C(C)[C@H](OC(N)=O)[C@@H](OC)C=CC=C(C)C(=O)NC(=CC1=O)C2=O,1040 nM (active),,1470 nM (active),5850 nM (active),9270 nM (active),1310 nM (active),1040 nM (active),928 nM (active),,
CCN(CC)Cc1ccc2cc(COC(=O)Nc3ccc(C(=O)NO)cc3)ccc2c1,inactive,inactive,inactive,inactive,,inactive,inactive,inactive,inactive,
